Source: PubChem BioAssay (NCI)
About 83,000 compounds went through this panel and 20% of them were active in at least one assay; those are over-represented in the sample as a whole.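 How to read the values: 0–100, growth inhibition (40 = 60% inhibited); 0, no net growth; -100 to 0, cell death (-40 = 40% of starting cells died; -100 = all dead).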 A number with no mark means an inactive call. Calls of active or inactive are those of the source. Rule for the calls: active = growth percent below 10; inactive = the rest.

Experiments:
Assay in all cases: NCI-60 one-dose screen, 48 h (100 = growth as untreated, 0 = no growth, -100 = all killed)
Conditions in all cases: 10 µM
SK-MEL-2 melanoma = tested on: SK-MEL-2 melanoma
EKVX NSCLC = tested on: EKVX NSCLC
SN12C renal = tested on: SN12C renal
UO-31 renal = tested on: UO-31 renal
TK-10 renal = tested on: TK-10 renal
ACHN renal = tested on: ACHN renal
CAKI-1 renal = tested on: CAKI-1 renal
A498 renal = tested on: A498 renal
CCRF-CEM leukemia = tested on: CCRF-CEM leukemia
MOLT-4 leukemia = tested on: MOLT-4 leukemia
RPMI-8226 leukemia = tested on: RPMI-8226 leukemia
OVCAR-8 ovarian = tested on: OVCAR-8 ovarian
OVCAR-5 ovarian = tested on: OVCAR-5 ovarian
SK-OV-3 ovarian = tested on: SK-OV-3 ovarian
IGROV1 ovarian = tested on: IGROV1 ovarian
OVCAR-3 ovarian = tested on: OVCAR-3 ovarian
HS 578T breast = tested on: HS 578T breast
NCI/ADR-RES ovarian = tested on: NCI/ADR-RES ovarian
SR leukemia = tested on: SR leukemia
OVCAR-4 ovarian = tested on: OVCAR-4 ovarian

| Compound | growth (SK-MEL-2 melanoma) | growth (EKVX NSCLC) | growth (SN12C renal) | growth (UO-31 renal) | growth (TK-10 renal) | growth (ACHN renal) | growth (CAKI-1 renal) | growth (A498 renal) | growth (CCRF-CEM leukemia) | growth (MOLT-4 leukemia) | growth (RPMI-8226 leukemia) | growth (OVCAR-8 ovarian) | growth (OVCAR-5 ovarian) | growth (SK-OV-3 ovarian) | growth (IGROV1 ovarian) | growth (OVCAR-3 ovarian) | growth (HS 578T breast) | growth (NCI/ADR-RES ovarian) | growth (SR leukemia) | growth (OVCAR-4 ovarian) |
| --- | --- | --- | --- | --- | --- | --- | --- | --- | --- | --- | --- | --- | --- | --- | --- | --- | --- | --- | --- | --- |
| O=C(c1ccc(O)cc1)C1[C@H](c2ccc(Br)cc2)[C@@H](c2ccccc2)NC12C(=O)Nc1ccc(Br)cc12 (stereo partly specified) | -21.1% (active) | 6.1% (active) | -83.5% (active) | -27.3% (active) | -5.38% (active) | 2.27% (active) | 3.36% (active) | 10.9% | 19.7% | 12.4% | 1.12% (active) | 12% | -4.82% (active) | 13.2% | -6.01% (active) | -38.9% (active) | -6.2% (active) | -2.8% (active) | – | – |
| O=C(Nc1cccc([N+](=O)[O-])c1)Nc1cccc([N+](=O)[O-])c1 | 91.1% | 77.1% | 82.4% | 63.9% | 84.2% | 84.8% | 83.7% | 94.4% | 69.7% | – | 31.9% | 88.7% | 94.1% | 129% | 88.6% | 60.7% | 92.5% | 65.4% | 88.7% | 73.6% |
| COc1ccc2[nH]c(=O)c(CSc3nccc(-c4ccc(Cl)cc4)n3)cc2c1 | 42.9% | 7.4% (active) | 34.4% | 7.11% (active) | 19.6% | -46.2% (active) | -75.9% (active) | 45.5% | 32.6% | 22% | – | – | 50.9% | 42.1% | 60.9% | 44.8% | 37.2% | 12.2% | – | 36.3% |
| O=C(Nc1cccc(C(F)(F)F)c1)c1cncc(C#Cc2cnc3cccnn23)c1 | 61.1% | 54.7% | 35.5% | 30.4% | 97.8% | 55.2% | 71.8% | 171% | 16.5% | – | – | 41% | 56.3% | 83.6% | 41.6% | 43.7% | 45.7% | 16.6% | 9.35% (active) | 64.9% |
| CN(C)CCNC(=O)OCCCCOc1cc(O)c2c(=O)cc(-c3ccccc3)oc2c1 | -59.7% (active) | 11.7% | -9.43% (active) | -91.2% (active) | 0.634% (active) | -97.5% (active) | -39.1% (active) | -76.4% (active) | -5.67% (active) | – | -9.41% (active) | 3.84% (active) | -4.32% (active) | 99.1% | -9.88% (active) | -77.1% (active) | 40.7% | 27.9% | -28.9% (active) | -16.2% (active) |
| O=C(CNc1nc(-c2ccccc2)cs1)Nc1ccc(Br)cc1 | -76.8% (active) | -95.9% (active) | -90.3% (active) | -98.2% (active) | -95.3% (active) | -100% (active) | -92.3% (active) | -89.6% (active) | 5.21% (active) | – | -5.37% (active) | -5.23% (active) | -96.3% (active) | 8.41% (active) | -75.4% (active) | -77.7% (active) | 16.6% | -16.7% (active) | -18.8% (active) | -49.9% (active) |
| O=C(Cn1cc(CSc2nnc3oc4ccccc4n23)nn1)Nc1cccc(Cl)c1 | 55.6% | 57.6% | 76.5% | 55.3% | 79.3% | 66.7% | 59.8% | 106% | 50.6% | – | 48.5% | 74.9% | 87.8% | 54.3% | 78.7% | 78.5% | 66.6% | 53.4% | – | 63.4% |
| CC1=C2C(=C[C@@](C)(CO)[C@@H]2O)/C(=N\N)[C@](C)(O)C12CC2 | -100% (active) | -44.2% (active) | 0.386% (active) | -29.2% (active) | 1.74% (active) | -18.6% (active) | 1.03% (active) | -27.8% (active) | 18.8% | 3.48% (active) | – | – | -42.8% (active) | -24.7% (active) | -11.3% (active) | -24.4% (active) | -12.5% (active) | -43.2% (active) | – | -21.7% (active) |
| Brc1ccc(/C=C/c2n(Cc3ccc4ccccc4c3)c3ccccc3[n+]2Cc2ccc3ccccc3c2)cc1 | -88.9% (active) | -81.6% (active) | -58.9% (active) | 44.6% | -63.2% (active) | -31.6% (active) | -29.9% (active) | 54.9% | -14.2% (active) | – | -56.8% (active) | -64% (active) | -91.1% (active) | -3.34% (active) | -68.4% (active) | -89.5% (active) | -43.6% (active) | 78.7% | – | -85.9% (active) |
| C#Cc1ccc(S(=O)(=O)Nc2cccc(-c3csc(NC(C)=O)n3)c2)cc1 | 81.5% | 57.9% | 79% | -81.1% (active) | 81.7% | 82.6% | 65.3% | 96% | 49.5% | – | 42.1% | 85.5% | 101% | 88.9% | 49.5% | 82.7% | 83.6% | 70.8% | – | 59.7% |
| c1ccc(C(=C(c2ccc(OCCN3CCCCC3)cc2)c2ccc(OCCN3CCCCC3)cc2)C2CCCC2)cc1 | -90.2% (active) | 21.4% | -8.67% (active) | 89.5% | 16.6% | 80.3% | 76.1% | 102% | -60.4% (active) | – | -51.4% (active) | -48.8% (active) | -22.5% (active) | -45.3% (active) | -85.8% (active) | -92.9% (active) | -9.63% (active) | 101% | – | 1.48% (active) |
| N[C@@H](CSSC[C@H](N)C(=O)Nc1ccc(OCC2CCCC2)cc1)C(=O)Nc1ccc(OCC2CCCC2)cc1 | -93% (active) | -90.2% (active) | -98.5% (active) | -100% (active) | -95.5% (active) | -100% (active) | -99.1% (active) | -85.4% (active) | -60.5% (active) | – | -57.3% (active) | -59.8% (active) | -100% (active) | -97.9% (active) | -92.1% (active) | -86.5% (active) | -61.7% (active) | -77.2% (active) | – | -96.9% (active) |
| COc1ccc(C(C)=C(c2ccc(OCCCN(C)C)cc2)c2ccc(OCCCN(C)C)cc2)cc1 | -92.8% (active) | -85.1% (active) | -94.2% (active) | -99.4% (active) | -97.7% (active) | -100% (active) | -100% (active) | -85.2% (active) | -81.2% (active) | – | -66% (active) | -92.6% (active) | -100% (active) | -99.5% (active) | -91.1% (active) | -81.3% (active) | -68.2% (active) | -96.6% (active) | – | -94.6% (active) |
| COc1cccc(-c2nn(-c3ccccc3)cc2-c2ccnc(NCCCNC(=O)Nc3ccc(F)cc3)c2)c1 | -40.6% (active) | 20.7% | 23.6% | 17.7% | 49.8% | 20.6% | 19.2% | 58% | -26.7% (active) | – | -27.4% (active) | 11.1% | 27.1% | 3.71% (active) | 15.8% | 28.4% | -3.48% (active) | -35.6% (active) | – | 22.8% |
| Cc1ccc(C(=O)NCCCNc2nc(Nc3ccc(N4CCN(C)CC4)cc3)nc3ccsc23)cc1 | 81.8% | 71.2% | 72.6% | 56.7% | 87.2% | 30.5% | 54% | 137% | 4.37% (active) | – | 10.1% | 29.2% | 69.1% | 92.9% | 69.2% | – | 66.9% | 46.5% | – | 39.6% |
| COC1CC(Cn2cc(COc3ccc4ccc(=O)oc4c3)nn2)C(OCc2ccccc2)C(OCc2ccccc2)C1OCc1ccccc1 (stereo unspecified) | 114% | 90.7% | 106% | 71.7% | 110% | 105% | 84% | 116% | 87% | – | 77.7% | 103% | 111% | 91.9% | 107% | 125% | 109% | 94.3% | – | 93.4% |
| CC1(C)CC[C@]23CC[C@]4(C)[C@H](CC[C@@H]5[C@@]6(C)CC[C@H](N)C(C)(C)[C@@H]6CC[C@]54C)[C@H]2[C@H]1OC3=O | -77.2% (active) | -95.4% (active) | -96% (active) | -96.7% (active) | -90.1% (active) | -100% (active) | -98.2% (active) | -90.3% (active) | -32.4% (active) | – | -31.4% (active) | -50.7% (active) | -99.9% (active) | -32.1% (active) | -94.2% (active) | -81% (active) | -62.2% (active) | -69.4% (active) | – | -90.3% (active) |
